Assay [1] is described as follows: inhibitors of TNFa-induced NFkB p65 translocation, primary screen, imaging, HUVEC, MLSMR starter and 10KST1 sets (AID 438;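 active means inhibition above 20% together with a positive visual image hit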;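 further: compound added about 3h40 before a 20 min TNFalpha stimulation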;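 on inhibition: signal is the nuclear over cytoplasmic p65 intensity ratio per well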). The following applies: HUVEC TNFa-induced p65 nuclear translocation; cell count: measured here: nuclei count (cytotoxicity indicator), at 2.08 µM; inhibition: at 2 µM, stronger effect = higher value, 0% TNFa-plus-vehicle, 100% no-TNFa wells.
Assay [2] in a line: reduction of polyQ htt aggregates in cells – imaging, exon1htt(103Q)mCFP cells, high-content imaging, primary screen (AID 483;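 active means visual image review flags a hit and inhibition of aggregation exceeds 20%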;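 further: compound exposure lasted 3 days before fixation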;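 on nuclei count: percent of the per-plate median nuclei count of sample wells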). The settings on record: exon1htt(103Q)mCFP cell line, aggregate imaging, at 2 µM; inhibition of aggregation: stronger effect = higher value; nuclei count: measured here: cell count, toxicity.
A short description of assay [3]: endothelial E-selectin expression blockers – imaging, HUVEC, immunofluorescence, MLSMR starter and 10KST1 sets, primary screen (AID 487;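 active means visually confirmed hit in the image check and inhibition above 20%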;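 on inhibition: signal is fraction of cell area covered by stained E-selectin grains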;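 on nuclei count: 100% = median nuclei count of all wells on the same plate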). The settings on record: HUVEC TNFalpha-induced E-selectin immunofluorescence imaging, at 2 µM; inhibition: stronger effect = higher value; nuclei count: measured here: cell number, toxicity.
In assay [4] the target is Voltage-gated potassium channel subunit beta-2 (Rattus norvegicus) (UniProt P62483). Nature of the assay: inhibitors of rat Kvbeta2 reductase activity – biochemical, NADPH fluorescence, primary screen (AID 622;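 active means fluorescence slope higher than the sample average by over 3 SD, cut at about -0.22 in these data, passing the limit was not always enough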;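 further: slope of raw intensity against log time taken from 70 to 1610 s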). The following applies: recombinant KvBeta, 4-cyanobenzaldehyde reduction, at 10 µM, stronger effect = higher value.
Chain of Voltage-gated potassium channel subunit beta-2 (Rattus norvegicus) (P62483 whole entry, looked up): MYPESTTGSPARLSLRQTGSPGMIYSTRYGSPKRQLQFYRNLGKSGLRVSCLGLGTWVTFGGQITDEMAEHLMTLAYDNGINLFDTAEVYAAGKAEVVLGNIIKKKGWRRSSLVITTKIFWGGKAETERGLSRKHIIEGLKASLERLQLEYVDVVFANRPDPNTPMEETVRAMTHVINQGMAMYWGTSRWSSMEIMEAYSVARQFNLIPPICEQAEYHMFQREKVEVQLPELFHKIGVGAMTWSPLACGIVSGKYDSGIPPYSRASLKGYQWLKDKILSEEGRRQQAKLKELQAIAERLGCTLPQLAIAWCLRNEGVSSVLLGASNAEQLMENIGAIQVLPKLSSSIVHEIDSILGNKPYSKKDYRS
The target is the same in assay [5]. Briefly: enhancers of rat Kvbeta2 NADPH turnover – biochemical, NADPH fluorescence, primary screen (AID 623;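 active means NADPH fluorescence slope more negative than the mean of all samples by about 3 SD, 99.7% confidence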;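 further: fluorescence intensity change per second fitted from 20 to 320 s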). The following applies: Recombinant KvBeta, NADPH fluorescence decrease slope, 10 min; at 10 µM; stronger effect = lower value.
The target of assay [6] is Alpha-2C adrenergic receptor (Homo sapiens) (UniProt P18825). Briefly: compounds altering alpha2C-coupled GIRK flux – cell-based, HEK293 alpha2C/GIRK1/2, thallium flux, primary screen (AID 624).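 Further: slope of fluorescence ratio to pre-addition baseline per second over 15 to 24 s.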 The settings on record: thallium flux BTC fluorescence, at 10 µM, actives lie on both sides.
Chain of Alpha-2C adrenergic receptor (Homo sapiens) (P18825 whole entry, looked up): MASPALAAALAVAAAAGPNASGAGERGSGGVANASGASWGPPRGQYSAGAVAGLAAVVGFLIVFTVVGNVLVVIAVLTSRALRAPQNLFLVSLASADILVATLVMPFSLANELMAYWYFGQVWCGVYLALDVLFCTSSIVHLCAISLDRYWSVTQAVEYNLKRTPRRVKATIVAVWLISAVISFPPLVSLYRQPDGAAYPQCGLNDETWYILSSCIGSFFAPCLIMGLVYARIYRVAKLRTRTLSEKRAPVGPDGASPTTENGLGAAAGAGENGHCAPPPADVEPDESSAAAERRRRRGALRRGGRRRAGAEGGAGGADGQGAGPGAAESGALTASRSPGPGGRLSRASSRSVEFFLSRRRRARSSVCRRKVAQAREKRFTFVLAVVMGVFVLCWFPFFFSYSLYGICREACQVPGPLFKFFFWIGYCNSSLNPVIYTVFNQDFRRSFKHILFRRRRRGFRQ
Assay [7] in a line: blockers of RIG-like receptor reporter activation – cell-based, Sendai virus stimulus, luciferase, 10K MLSCN set, TLR/RLR signaling modifier project, primary screen (AID 602276;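 active means inhibition at or above 50% at 10 µM; inactive means inhibition below 50%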;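 further: firefly luciferase from ISG56 promoter only with Renilla not read in this screen; 0% = Sendai virus plus DMSO and 100% = medium plus DMSO without virus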). The settings on record: HEK293 RL24 IRF3 luciferase reporter, at 10 µM, stronger effect = higher value. A general note: Reporter assays use an easily measured gene product as a stand-in for the process of interest.

A short description of assay [8]: TLR3 IRF3 reporter activation blockers – cell-based, poly I:C stimulus, luciferase, 10K MLSCN set, primary screen (AID 602277;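 active means inhibition of the reporter signal at or above 50%; inactive means inhibition below 50%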). The settings on record: HEK293-TLR3 RL24 IRF3 luciferase reporter, at 10 µM, stronger effect = higher value.

Data on 14 compounds can be found in PubChem BioAssay.

By inhibition is commonly meant the drop in the measured response relative to a control, in per cent.

Structures are written as SMILES. Calls of active or inactive are those of the source.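 How the source made its calls, unless noted: active means fluorescence slope after compound addition differing from the mean of all screened samples at 99.7% confidence, in either direction; inactive means the rest.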

For `CCN1CCN(c2nc(C)nc3c2sc(=S)n3C)CC1`, in assay [1], the cell count was 640. In addition, the inhibition in assay [1] was -4.8% (inactive); in assay [3] it was -24.6% (inactive); in assay [7] it was -3.52% (inactive); in assay [8], 18% (inactive). Besides, the inhibition of aggregation in assay [2] was 7.2% (inactive). Also, the values for the nuclei count in assay [2] and in assay [3] were 82.9% and 109%, respectively. Also, the fluorescence slope in assay [4] was -0.587 (inactive). In assay [5], the NADPH fluorescence slope is -2.8e-05 (inactive). Further, the slope in assay [6] was 0.00433 (inactive).

`Cc1ccc(-c2cc(C(F)F)n3ncc(C(=O)N4CCN(c5ccccn5)CC4)c3n2)cc1`: the cell count in assay [1] was 829. In addition, the inhibition is -1.7% (inactive) in assay [1], -56.7% (inactive) in assay [3], 17.4% (inactive) in assay [7] and 42.8% (inactive) in assay [8]. Also, in assay [2], the inhibition of aggregation was 9.3% (inactive). For the same compound, the nuclei count in assay [2] worked out at 85.3%; in assay [3] it was 120%. The fluorescence slope in assay [4] is -0.514 (inactive). For the same compound, the NADPH fluorescence slope in assay [5] is -3e-05 (inactive). Moreover, the slope in assay [6] was 0.00598 (inactive).

`Cc1ccccc1Cn1c(=O)c2c(nc3n2CCCN3Cc2ccccc2)n(C)c1=O`: the cell count in assay [1] came out at 348. Also, the inhibition in assay [1] was 7.4% (inactive); in assay [3], -25.1% (inactive); in assay [7], 22.9% (inactive); in assay [8] it was 19.5% (inactive). For the same compound, the inhibition of aggregation in assay [2] was 7.4% (inactive). The nuclei count is 97.8% in assay [2] and 120% in assay [3]. Also, the fluorescence slope in assay [4] was -0.478 (inactive). Also, the NADPH fluorescence slope in assay [5] was -7.4e-06 (inactive). For the same compound, the slope in assay [6] is 0.00418 (inactive).

As for `CC1Cc2ccccc2N1C(=O)c1cnsn1` (centres undefined), the cell count in assay [1] stood at 623. Also, the inhibition was -4.5% (inactive) in assay [1], -138% (inactive) in assay [3], -9.05% (inactive) in assay [7] and -3.1% (inactive) in assay [8]. Moreover, the inhibition of aggregation in assay [2] was -10.5% (inactive). In addition, the nuclei count stood at 103% in assay [2] and 111% in assay [3]. In addition, the fluorescence slope in assay [4] is -0.489 (inactive). In assay [5], the NADPH fluorescence slope is -0.000237 (inactive). In addition, the slope in assay [6] was 0.00637 (inactive).

On to `COc1ccccc1N1CCN(S(=O)(=O)CC23CCC(CC2=O)C3(C)C)CC1` (centres undefined), for which, in assay [1], the cell count amounted to 522. Moreover, the inhibition in assay [1] is -8.1% (inactive); in assay [3] it was -64.4% (inactive); in assay [7], 9.34% (inactive); in assay [8] it was 25.6% (inactive). In addition, the inhibition of aggregation in assay [2] is 20.7% (inactive). Moreover, the figures for the nuclei count in assay [2] and in assay [3] were 103% and 157%, respectively. Besides, the fluorescence slope in assay [4] is -0.452 (inactive). In addition, the NADPH fluorescence slope in assay [5] was -3.6e-05 (inactive). Besides, the slope in assay [6] is 0.00394 (inactive).

In the case of `Cc1ccc(N2C(N)=NC(N)=NC23CCCC3)c(C)c1`, in assay [1], the cell count worked out at 656. The inhibition in assay [1] was -5.9% (inactive); in assay [3], -26% (inactive); in assay [7], 10% (inactive); in assay [8], 18.1% (inactive). Further, in assay [2], the inhibition of aggregation is -11.1% (inactive). In addition, the nuclei count in assay [2] stood at 106%; in assay [3], 122%. Moreover, in assay [4], the fluorescence slope is -0.635 (inactive). Also, the NADPH fluorescence slope in assay [5] is -5.6e-06 (inactive). The slope in assay [6] was 0.0067 (inactive).

Take `CCc1c(C(=O)Nc2ncn(Cc3cccc(C)c3)n2)csc1C`: in assay [1], the cell count was found to be 630. For the same compound, the inhibition in assay [1] was 1.2% (inactive); in assay [3], -66.7% (inactive); in assay [7], 7.43% (inactive); in assay [8], 15.5% (inactive). Further, the inhibition of aggregation in assay [2] was 2% (inactive). Also, the nuclei count in assay [2] was found to be 97.3%; in assay [3], 110%. For the same compound, in assay [4], the fluorescence slope is -0.343 (inactive). Also, in assay [5], the NADPH fluorescence slope is -4.3e-05 (inactive). For the same compound, in assay [6], the slope was 0.00495 (inactive).

In the case of `CCCNC(=O)Nc1ccccc1C(=O)Nc1ccc(OC)cc1`, in assay [1], the cell count worked out at 351. Besides, the inhibition in assay [1] was 8.1% (inactive); in assay [3], 25.8% (inactive); in assay [7] it was -1.84% (inactive); in assay [8], 30.5% (inactive). In assay [2], the inhibition of aggregation is -15.5% (inactive). Moreover, the nuclei count came to 104% in assay [2] and 108% in assay [3]. Moreover, the fluorescence slope in assay [4] is -0.445 (inactive). Also, the NADPH fluorescence slope in assay [5] was -1.6e-06 (inactive). Further, the slope in assay [6] is 0.00585 (inactive).

For `O=C(O)CSC1CC(=O)N(c2ccc(Cl)c(Cl)c2)C1=O` (centres undefined), the cell count in assay [1] was determined as 754. Moreover, the inhibition is -2.8% (inactive) in assay [1], 4.8% (inactive) in assay [3], 3.92% (inactive) in assay [7] and 8.23% (inactive) in assay [8]. Further, the inhibition of aggregation in assay [2] is 11.7% (inactive). Besides, the nuclei count in assay [2] was 88.4%; in assay [3] it was 114%. The fluorescence slope in assay [4] was -0.304 (inactive). The NADPH fluorescence slope in assay [5] was -5.1e-05 (inactive). In addition, in assay [6], the slope was 0.00566 (inactive).

As to `Cc1cc(Br)ccc1NC(=O)CCN1C(=O)c2ccncc2C1=O`, the cell count in assay [1] came to 403. The inhibition in assay [1] was 3.8% (inactive); in assay [3], 39.2% (inactive); in assay [7], -13.8% (inactive); in assay [8], 13.1% (inactive). Besides, the inhibition of aggregation in assay [2] is -19.7% (inactive). The results for the nuclei count in assay [2] and in assay [3] were 96.6% and 89.7%, respectively. Also, the fluorescence slope in assay [4] was -0.51 (inactive). Moreover, in assay [5], the NADPH fluorescence slope was -3.1e-05 (inactive). Further, the slope in assay [6] was 0.00525 (inactive).

On to `Cc1cc(Nc2ccccc2F)n2ncnc2n1`, for which, in assay [1], the cell count stood at 542. The inhibition was 14.8% (inactive) in assay [1], -59.1% (inactive) in assay [3], -1.22% (inactive) in assay [7] and 12.8% (inactive) in assay [8]. Further, in assay [2], the inhibition of aggregation was -3.9% (inactive). The nuclei count in assay [2] stood at 137%; in assay [3], 111%. For the same compound, in assay [4], the fluorescence slope was -0.566 (inactive). Further, the NADPH fluorescence slope in assay [5] was -2.7e-05 (inactive). Besides, the slope in assay [6] was 0.00578 (inactive).

For `Cc1cccc(NC(=O)c2cnc3sccn3c2=O)n1`, the cell count in assay [1] stood at 613. The inhibition in assay [1] was -1.9% (inactive); in assay [3], -24.4% (inactive); in assay [7] it was -25.6% (inactive); in assay [8], -61.7% (inactive). Besides, the inhibition of aggregation in assay [2] is -0.7% (inactive). For the same compound, the nuclei count amounted to 115% in assay [2] and 109% in assay [3]. In addition, the fluorescence slope in assay [4] was -0.604 (inactive). The NADPH fluorescence slope in assay [5] is 5e-07 (inactive). In addition, in assay [6], the slope is 0.00666 (inactive).

Regarding `O=C(Nc1ccc(N2C(=O)C3C4C=CC(C4)C3C2=O)cc1)Nc1cccnc1` (centres undefined), the cell count in assay [1] is 426. For the same compound, the inhibition in assay [1] was 0% (inactive); in assay [3], -33.4% (inactive); in assay [7] it was 7.37% (inactive); in assay [8], 3.82% (inactive). Also, the inhibition of aggregation in assay [2] is -7.7% (inactive). In addition, the nuclei count in assay [2] was 104%; in assay [3], 112%. Also, the fluorescence slope in assay [4] was -0.334 (inactive). The NADPH fluorescence slope in assay [5] was -2.1e-05 (inactive). The slope in assay [6] was 0.00357 (inactive).

`CC(=O)NC(C)C(=O)OCC(=O)Nc1ccc(Br)cc1` (centres undefined): the cell count in assay [1] came to 436. Also, the inhibition in assay [1] was 6.9% (inactive); in assay [3], -23.8% (inactive); in assay [7], 20% (inactive); in assay [8], 13.9% (inactive). In assay [2], the inhibition of aggregation was 5.5% (inactive). The figures for the nuclei count in assay [2] and in assay [3] were 112% and 116%, respectively. Further, in assay [4], the fluorescence slope was -0.246 (inactive). For the same compound, in assay [5], the NADPH fluorescence slope was -5.1e-06 (inactive). The slope in assay [6] was 0.00449 (inactive).
